Screening results (PubChem)
Rows were chosen to be rich in hits. Some 1.8% of all compounds tested hit in one or more screens of this group.
ERAP1 HTS inh: blocks human ERAP1 aminopeptidase activity; Q9NZ08; recombinant ERAP1, Leu-AMC fluorescence, 60 min; inhibition, % at 10.7 µM; 0.15% of 340,000 active;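 active means mean replicate inhibition of at least 30%, or all replicates individually reaching that 30% level; inactive means mean below 30% and not every replicate reaching it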;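 further: 0% = neutral control wells and 100% = L-leucinethiol positive control wells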
DENV2 CPE rescue: inhibitors of DENV2 cytopathic effect; DENV2-infected cells, cytopathic effect rescue, plate reader; CPE inhibition, % at 9.99 µM; 1.7% of 350,000 active; AID 651640; in the data active means CPE inhibition above about 20%, passing the limit was not always enough; tested in BHK-21 cells;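 further: 0% = median of neutral control wells and 100% = median of positive control wells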
ERp5 block: inhibitors of human ERp5 | AID 651711 | ERp5 insulin aggregation, absorbance 650 nm, 90 min | inhibition, % at 9.99 µM | 0.05% of 350,000 active;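 active means mean replicate inhibition above about 25%, with every replicate also reaching it, limit read from the data, passing the limit was not always enough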
AF4-AF9 inh: blocks AF4 peptide binding to human AF9; AlphaScreen, biotin-AF4 peptide binding to FLAG-AF9; P42568; AID 651704; inhibition, % at 10 µM; 0.47% of 350,000 active;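 active means every replicate reaching a set inhibition limit, whatever the replicate mean, cut at about 25% in these data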;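 further: 0% = plate neutral control median and 100% = total signal loss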
Target sequence (P42568 whole entry, looked up): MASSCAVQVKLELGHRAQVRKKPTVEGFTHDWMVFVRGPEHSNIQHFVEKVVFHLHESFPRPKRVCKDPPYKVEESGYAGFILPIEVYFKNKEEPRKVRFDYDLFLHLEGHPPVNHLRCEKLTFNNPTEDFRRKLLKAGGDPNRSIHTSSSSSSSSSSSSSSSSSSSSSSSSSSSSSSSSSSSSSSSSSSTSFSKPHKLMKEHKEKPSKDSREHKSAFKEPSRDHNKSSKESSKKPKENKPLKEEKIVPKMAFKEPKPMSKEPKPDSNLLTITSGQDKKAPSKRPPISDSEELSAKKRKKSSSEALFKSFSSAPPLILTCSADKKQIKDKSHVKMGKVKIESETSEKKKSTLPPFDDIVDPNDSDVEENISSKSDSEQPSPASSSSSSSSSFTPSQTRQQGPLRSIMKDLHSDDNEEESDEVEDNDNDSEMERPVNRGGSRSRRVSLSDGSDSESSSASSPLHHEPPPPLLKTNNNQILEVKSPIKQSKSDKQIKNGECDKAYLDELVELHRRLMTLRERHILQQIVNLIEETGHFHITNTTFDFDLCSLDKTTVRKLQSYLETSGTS
PDI turbidity: blocks human protein disulfide isomerase activity. PDI insulin aggregation turbidity, A650, 90 min. inhibition, % at 10 µM. 0.052% of 350,000 active;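 active means mean inhibition across replicates of 30% or more, whatever share of single replicates reach that level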
The depositor's hits bear a star; · = no result given; ! = repeats disagree.

SMILES | ERAP1 HTS inh | DENV2 CPE rescue | ERp5 block | AF4-AF9 inh | PDI turbidity
CN1CCN(C2CCN(Cc3ccc(O)c4ncccc34)CC2)CC1 | -2 | · | 0 | 47* | 2
O=C1CN(S(=O)(=O)Cc2ccccc2)C[C@H]2[C@H](c3ccc(C#Cc4ccc(F)cc4)cc3)[C@@H](CO)N12 | -3 | 38* | 10 | -2 | ·
O=c1c2c(O)cc(O)cc2oc2c(O)ccc(O[C@H]3O[C@@H](CO)[C@H](O)[C@@H](O)[C@@H]3O)c12 | 1 | -11 | 0 | -6 | 2
Cc1ccc(S(=O)(=O)N(C)C[C@H]2Oc3cc(C4=CCCC4)ccc3S(=O)(=O)N([C@@H](C)CO)C[C@@H]2C)cc1 | · | 3 | -9 | 2 | ·
COc1ccccc1CNC(=O)C[C@H]1C=C[C@H](NC(=O)CN(C)C)[C@H](CO)O1 | -2 | -7 | -1 | -1 | ·
C1CCCCCC2(CCCCC1)OCC(CN1CCOCC1)O2 (stereo unspecified) | · | · | · | · | 5
C[C@@H]1CN([C@@H](C)CO)C(=O)c2cccc(NS(=O)(=O)c3ccc(F)cc3)c2O[C@@H]1CN(C)C(=O)Nc1ccc2c(c1)OCO2 | 2 | -7 | 0 | 2 | ·
Cc1noc(C)c1NC(=O)N[C@@H]1CC[C@@H](CCNC(=O)C2CCCC2)O[C@H]1CO | 1 | 25* | -3 | -2 | ·
COc1cccc(S(=O)(=O)N2C[C@@H](O)COC[C@H]3O[C@H](CC(=O)N4CCOCC4)CC[C@@H]32)c1 | -3 | -6 | -11 | -1 | ·
CO[C@H]1CN(C)C(=O)c2cc(NS(=O)(=O)c3ccc(Cl)cc3)ccc2OC[C@H](C)N(C)C[C@@H]1C | 2 | 2 | -1 | -1 | ·
COc1ccc(NC(=O)N(C)C[C@H]2Oc3ccc(NS(=O)(=O)c4ccccc4)cc3C(=O)N([C@H](C)CO)C[C@H]2C)cc1 | 4 | 4 | -1 | -2 | ·
COc1cccc(C2c3[nH]c4ccccc4c3C[C@H]3C(=O)N(c4ccccc4C(=O)N4CCC(C(=O)O)CC4)C(=O)N23)c1 (stereo partly specified) | 5 | 83* | -3 | 1 | ·
COCC(=O)N(C[C@H]1N[C@H](CO)[C@@H]1c1ccc(-c2cccnc2)cc1)C(C)C | 0 | 6 | -4 | -2 | ·
CCCCCCCCN1C(=O)[C@H](CC(=O)NCCCC)C[C@@]2(C(=O)OCC)CCCC=C12 | 2 | -2 | -3 | 0 | ·
NC[C@@H]1O[C@H](C23CC4CC(CC(C4)C2)C3)Cc2c1ccc(O)c2O | 31* | 4 | 0 | 47* | 7
O=C(c1ccccc1)N1CC2(C1)[C@@H](c1ccccc1)[C@@H](CO)N2CC1CC1 | 0 | 21* | -4 | 0 | ·
O=C(C[C@@H]1CC[C@@H](NC(=O)c2ccc(F)cc2)[C@@H](CO)O1)NCCc1ccncc1 | -2 | 23* | -2 | -2 | ·
N=c1c(C(=O)NC2CCCC2)cc2c(=O)n3ccccc3nc2n1CC1CCCO1 (stereo unspecified) | -2 | 3 | 1 | -6 | 6
C[C@H](O)C#Cc1cnc2c(c1)C(=O)N([C@@H](C)CO)C[C@H](C)[C@H](CN(C)CC1CCCCC1)O2 | 0 | 3 | 32* | 2 | ·
CCCN(C)C[C@@H]1Oc2cc(-c3ccc(F)cc3)ccc2S(=O)(=O)N([C@@H](C)CO)C[C@@H]1C | 1 | -6 | 32* | 0 | ·
COCC(=O)Nc1ccc2c(c1)OC[C@@H](C)N(C(=O)COC)C[C@@H](C)[C@H](OC)CN(C)C2=O | 2 | 53* | -5 | 0 | ·
O=C(NCC[C@@H]1CC[C@@H](NC(=O)C2CCCC2)[C@@H](CO)O1)c1cc(Cl)cc(Cl)c1 | 0 | 21* | -4 | 0 | ·
C[C@@H]1CN([C@@H](C)CO)C(=O)c2cc(C#Cc3cccc(F)c3)cnc2O[C@@H]1CN(C)C(=O)C1CCC1 | -3 | 87* | 1 | -2 | ·
C#CCNC(=O)C[C@@H]1C[C@@]2(C(=O)OC)CCCCC=C2N(Cc2cccc3ccccc23)C1=O | -2 | 90* | -2 | 3 | ·
O=C(NNC(=O)c1ccccc1F)c1ccco1 | 1 | -1 | -2 | -1 | 12
O=C(NC[C@@H]1N[C@@H](CO)[C@H]1c1ccc(-c2ccccc2F)cc1)c1ccccc1 | 1 | -4 | 5 | 4 | ·
